Source: the supplement of paper PMC10849652
Targets with a hit are over-represented here; the source holds about 7,900 in all. About 0.6% of all pairs of compound and target were hits. Unmarked numbers belong to inactive results.

Columns and labels:
Assay in all cases: log2 fold change, soluble protein after heating vs DMSO (PISA); higher = thermal stabilisation; K562 cells, 10 uM, 30 min; active = over 0.2 and 3.5 SD of the protein, either way, in both replicates (recomputed)
[1] = compound: CC1=C(C=C(C=C1)NC(=O)C2=CC(=CC=C2)C(C)(C)C#N)NC3=CC4=C(C=C3)N=CN(C4=O)C
Procedure, shortened: (§1)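 For each measurement, 10 μM compound was applied for 30 min to K562 cells at 2×10^6 cells/mL. Aliquots were heated for 3 min across 48°C-58°C, pooled, and extracted in PBS with 0.5% NP-40 at 4°C; the supernatant after 21,000xg for 90 min was soluble protein. This was quantified by TMTpro 16plex LC-MS/MS with channel sums equalised, and thermal stability was reported relative to control samples from duplicates, on a log2 fold-change scale.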

[2] = compound: CC1=C(C=C(C=C1)NC(=O)C2=CC(=CC=C2)N(C)C)NC(=O)C3=CC=C(C=C3)O
Procedure, shortened: as §1

[3] = compound: CC1=CC=C(C=C1)SC2=C3C=C(SC3=CN=C2)C(=O)N
Procedure, shortened: as §1

[4] = compound: CC1=NC(=CC=C1)C2=C(N=C(N2)C(C)(C)C)C3=CC4=NC=CN=C4C=C3
Procedure, shortened: as §1

Nexturastat A = compound: CCCCN(Cc1ccc(C(=O)NO)cc1)C(=O)Nc1ccccc1 [Nexturastat A]
Procedure, shortened: as §1

vemurafenib = compound: CCCS(=O)(=O)Nc1ccc(F)c(C(=O)c2c[nH]c3ncc(-c4ccc(Cl)cc4)cc23)c1F [vemurafenib]
Procedure, shortened: as §1

[5] = compound: CCCS(=O)(=O)Nc1ccc(F)c(C(=O)c2c[nH]c3ncc(Cl)cc23)c1F
Procedure, shortened: as §1

[6] = compound: CCCc1cc(C)[nH]c(=O)c1CNC(=O)c1cc(-c2ccnc(N3CCN(C)CC3)c2)cc2c1cnn2C(C)C
Procedure, shortened: as §1

givinostat = compound: CCN(CC)Cc1ccc2cc(COC(=O)Nc3ccc(C(=O)NO)cc3)ccc2c1 [givinostat]
Procedure, shortened: as §1

barasertib = compound: CCN(CCCOc1ccc2c(Nc3cc(CC(=O)Nc4cccc(F)c4)[nH]n3)ncnc2c1)CCOP(=O)(O)O [barasertib]
Procedure, shortened: as §1

volasertib = compound: CC[C@@H]1C(=O)N(C)c2cnc(Nc3ccc(C(=O)N[C@H]4CC[C@H](N5CCN(CC6CC6)CC5)CC4)cc3OC)nc2N1C(C)C [volasertib]
Procedure, shortened: as §1

[7] = compound: CC[C@H](C)N1C=C(C2=C(C=C(C=C21)C3=CN=C(C=C3)N4CCNCC4)C(=O)NCC5=C(C=C(NC5=O)C)C)C
Procedure, shortened: as §1

epoxomicin = compound: CC[C@H](C)[C@@H](C(=O)N[C@@H]([C@@H](C)O)C(=O)N[C@@H](CC(C)C)C(=O)[C@]1(CO1)C)NC(=O)[C@H]([C@@H](C)CC)N(C)C(=O)C [epoxomicin]
Procedure, shortened: as §1

[8] = compound: CCn1c(C(=O)N(C2CC2)C2CC2)cc2c3c(ncn3C)c(Nc3cc(C)n(C)n3)nc21
Procedure, shortened: as §1

[9] = compound: CCn1cc(-c2ccnc3[nH]c(-c4cccc(CN(C)C)c4)cc23)c(-c2ccc(NC(=O)N(C)C)cc2)n1
Procedure, shortened: as §1

[10] = compound: CN(C)CC(=O)Nc1ccc2[nH]c(=O)c3ccccc3c2c1
Procedure, shortened: as §1

rosiglitazone = compound: CN(CCOC1=CC=C(C=C1)C[C@H]2C(=O)NC(=O)S2)C3=CC=CC=N3 (racemic) [rosiglitazone]
Procedure, shortened: as §1

[11] = compound: CN1C2=C(C3=C1C(=O)N(N=C3)CC4=CC(=CC=C4)N)SC(=C2)S(=O)C
Procedure, shortened: as §1

[12] = compound: CN1CCC(CNc2ccc3ncc(-c4cccc(OC(F)(F)F)c4)n3n2)CC1
Procedure, shortened: as §1

[13] = compound: CC[C@@H]1C(=O)N(C)c2cnc(Nc3ccc(C(=O)NC4CCN(C)CC4)cc3OC)nc2N1C1CCCC1
Procedure, shortened: as §1

Sequence of UniProt O43395 (O43395 whole entry, looked up): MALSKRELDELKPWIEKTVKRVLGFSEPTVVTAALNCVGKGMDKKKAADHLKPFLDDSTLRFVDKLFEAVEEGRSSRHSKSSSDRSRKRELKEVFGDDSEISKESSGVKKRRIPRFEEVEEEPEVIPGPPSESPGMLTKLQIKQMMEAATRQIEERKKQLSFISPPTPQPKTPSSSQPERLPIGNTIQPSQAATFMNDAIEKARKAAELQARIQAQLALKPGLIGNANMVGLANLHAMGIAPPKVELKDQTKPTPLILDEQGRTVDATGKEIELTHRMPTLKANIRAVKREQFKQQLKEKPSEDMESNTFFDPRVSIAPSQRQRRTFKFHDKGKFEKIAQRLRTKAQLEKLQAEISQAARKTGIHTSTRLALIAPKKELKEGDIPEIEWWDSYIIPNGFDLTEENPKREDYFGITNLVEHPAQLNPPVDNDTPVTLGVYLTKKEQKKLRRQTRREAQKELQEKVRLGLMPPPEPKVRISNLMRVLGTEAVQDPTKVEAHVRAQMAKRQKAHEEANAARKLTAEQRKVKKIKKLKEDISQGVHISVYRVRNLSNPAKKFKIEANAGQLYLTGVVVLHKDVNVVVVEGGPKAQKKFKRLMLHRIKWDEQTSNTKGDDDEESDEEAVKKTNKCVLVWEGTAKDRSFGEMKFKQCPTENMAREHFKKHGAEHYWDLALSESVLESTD
Sequence of UniProt P40425 (P40425 whole entry, looked up): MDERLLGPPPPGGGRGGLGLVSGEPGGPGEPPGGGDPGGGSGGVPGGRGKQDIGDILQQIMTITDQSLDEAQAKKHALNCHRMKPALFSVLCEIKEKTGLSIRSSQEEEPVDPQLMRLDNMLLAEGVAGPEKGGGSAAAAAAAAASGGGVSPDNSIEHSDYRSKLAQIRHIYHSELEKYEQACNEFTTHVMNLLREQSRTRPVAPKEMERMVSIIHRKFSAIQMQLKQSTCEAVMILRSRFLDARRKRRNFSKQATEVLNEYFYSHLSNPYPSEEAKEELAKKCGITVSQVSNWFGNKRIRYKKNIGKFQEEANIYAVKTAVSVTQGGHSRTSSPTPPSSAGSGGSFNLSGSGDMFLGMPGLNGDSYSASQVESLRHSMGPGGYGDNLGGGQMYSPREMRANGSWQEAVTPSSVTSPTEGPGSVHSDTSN
Sequence of UniProt P05423 (P05423 whole entry, looked up): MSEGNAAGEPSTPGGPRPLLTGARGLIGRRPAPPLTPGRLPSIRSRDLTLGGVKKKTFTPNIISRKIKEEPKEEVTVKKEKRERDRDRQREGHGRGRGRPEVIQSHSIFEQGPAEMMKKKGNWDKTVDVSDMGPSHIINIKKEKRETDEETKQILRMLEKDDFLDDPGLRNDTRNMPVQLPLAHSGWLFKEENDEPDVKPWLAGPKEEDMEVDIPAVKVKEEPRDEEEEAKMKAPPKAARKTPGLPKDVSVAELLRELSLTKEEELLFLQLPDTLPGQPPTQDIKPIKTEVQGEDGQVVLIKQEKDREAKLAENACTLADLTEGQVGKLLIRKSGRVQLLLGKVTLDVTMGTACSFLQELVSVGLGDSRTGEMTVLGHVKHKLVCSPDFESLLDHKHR
Sequence of UniProt Q15111 (Q15111 whole entry, looked up): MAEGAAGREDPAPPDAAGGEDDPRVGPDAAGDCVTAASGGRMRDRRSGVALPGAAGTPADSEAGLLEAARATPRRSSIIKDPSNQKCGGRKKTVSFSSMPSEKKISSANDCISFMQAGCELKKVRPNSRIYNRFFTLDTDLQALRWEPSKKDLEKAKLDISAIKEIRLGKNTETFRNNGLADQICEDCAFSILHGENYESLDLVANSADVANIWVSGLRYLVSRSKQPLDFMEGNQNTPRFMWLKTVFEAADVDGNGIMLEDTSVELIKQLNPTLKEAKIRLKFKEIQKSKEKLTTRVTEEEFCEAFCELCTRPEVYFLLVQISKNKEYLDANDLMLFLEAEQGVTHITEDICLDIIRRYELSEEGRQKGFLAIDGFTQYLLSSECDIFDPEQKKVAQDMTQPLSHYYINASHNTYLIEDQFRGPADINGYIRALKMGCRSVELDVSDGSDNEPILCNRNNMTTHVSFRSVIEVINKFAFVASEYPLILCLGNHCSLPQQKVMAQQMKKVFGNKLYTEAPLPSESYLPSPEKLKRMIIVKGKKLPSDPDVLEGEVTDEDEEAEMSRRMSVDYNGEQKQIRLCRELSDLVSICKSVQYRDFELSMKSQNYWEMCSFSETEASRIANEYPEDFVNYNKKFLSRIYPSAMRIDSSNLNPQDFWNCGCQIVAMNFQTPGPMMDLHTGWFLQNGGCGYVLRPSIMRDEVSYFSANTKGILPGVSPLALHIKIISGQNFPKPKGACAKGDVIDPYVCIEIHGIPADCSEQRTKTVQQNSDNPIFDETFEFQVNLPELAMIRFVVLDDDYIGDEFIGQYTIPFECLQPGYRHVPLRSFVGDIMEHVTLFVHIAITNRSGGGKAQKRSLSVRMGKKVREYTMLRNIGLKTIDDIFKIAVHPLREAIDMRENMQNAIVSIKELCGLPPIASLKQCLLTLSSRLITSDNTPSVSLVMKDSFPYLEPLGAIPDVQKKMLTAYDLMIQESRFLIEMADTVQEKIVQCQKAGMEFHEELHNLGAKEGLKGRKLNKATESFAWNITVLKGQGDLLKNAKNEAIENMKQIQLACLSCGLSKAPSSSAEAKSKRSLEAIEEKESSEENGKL
Sequence of UniProt Q2TAL8 (Q2TAL8 whole entry, looked up): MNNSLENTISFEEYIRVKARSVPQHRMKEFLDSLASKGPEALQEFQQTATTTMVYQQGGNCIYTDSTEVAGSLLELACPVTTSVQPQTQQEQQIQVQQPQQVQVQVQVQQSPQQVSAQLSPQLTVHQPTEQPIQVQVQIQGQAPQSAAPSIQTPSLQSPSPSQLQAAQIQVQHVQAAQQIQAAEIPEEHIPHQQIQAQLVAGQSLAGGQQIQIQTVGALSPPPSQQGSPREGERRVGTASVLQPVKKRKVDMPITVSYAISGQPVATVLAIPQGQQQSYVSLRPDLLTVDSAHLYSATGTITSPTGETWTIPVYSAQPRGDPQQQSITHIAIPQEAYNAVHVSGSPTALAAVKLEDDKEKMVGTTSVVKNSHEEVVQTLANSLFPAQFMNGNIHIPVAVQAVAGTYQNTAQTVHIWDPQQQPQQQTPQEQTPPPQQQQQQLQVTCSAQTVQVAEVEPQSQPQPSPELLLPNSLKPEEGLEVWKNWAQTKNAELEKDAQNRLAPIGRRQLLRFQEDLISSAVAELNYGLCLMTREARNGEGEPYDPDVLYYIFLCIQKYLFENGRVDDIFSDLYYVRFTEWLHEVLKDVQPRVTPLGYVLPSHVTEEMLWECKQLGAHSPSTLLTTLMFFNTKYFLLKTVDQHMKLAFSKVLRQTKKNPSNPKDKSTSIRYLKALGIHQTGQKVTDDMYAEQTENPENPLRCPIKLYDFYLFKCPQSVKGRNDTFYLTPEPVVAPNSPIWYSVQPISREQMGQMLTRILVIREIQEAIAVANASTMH
Sequence of UniProt Q86YH6 (Q86YH6 whole entry, looked up): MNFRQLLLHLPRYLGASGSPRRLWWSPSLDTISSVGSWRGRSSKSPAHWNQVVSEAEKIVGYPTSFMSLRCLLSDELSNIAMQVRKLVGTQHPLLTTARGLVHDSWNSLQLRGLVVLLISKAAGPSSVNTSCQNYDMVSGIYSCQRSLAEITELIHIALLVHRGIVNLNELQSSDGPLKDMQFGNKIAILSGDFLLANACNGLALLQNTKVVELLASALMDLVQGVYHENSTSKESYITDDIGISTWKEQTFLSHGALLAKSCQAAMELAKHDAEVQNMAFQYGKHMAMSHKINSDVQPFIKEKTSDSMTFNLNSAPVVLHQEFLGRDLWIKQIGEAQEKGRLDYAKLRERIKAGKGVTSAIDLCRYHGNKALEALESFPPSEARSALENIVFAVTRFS
Sequence of UniProt Q8WUA2 (Q8WUA2 whole entry, looked up): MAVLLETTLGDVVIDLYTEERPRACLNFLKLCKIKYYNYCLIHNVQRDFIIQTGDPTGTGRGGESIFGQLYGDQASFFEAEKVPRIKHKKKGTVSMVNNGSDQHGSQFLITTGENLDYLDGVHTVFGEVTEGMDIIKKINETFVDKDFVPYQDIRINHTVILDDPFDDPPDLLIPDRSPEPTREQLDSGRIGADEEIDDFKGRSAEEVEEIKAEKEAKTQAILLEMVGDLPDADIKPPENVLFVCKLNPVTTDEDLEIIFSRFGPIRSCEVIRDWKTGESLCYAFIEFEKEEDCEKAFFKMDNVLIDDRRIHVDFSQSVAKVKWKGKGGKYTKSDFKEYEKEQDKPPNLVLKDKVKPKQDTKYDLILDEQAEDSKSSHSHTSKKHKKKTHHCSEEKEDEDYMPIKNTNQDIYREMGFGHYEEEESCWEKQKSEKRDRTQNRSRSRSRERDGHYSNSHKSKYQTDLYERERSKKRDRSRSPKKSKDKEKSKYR
Sequence of UniProt O15305 (O15305 whole entry, looked up): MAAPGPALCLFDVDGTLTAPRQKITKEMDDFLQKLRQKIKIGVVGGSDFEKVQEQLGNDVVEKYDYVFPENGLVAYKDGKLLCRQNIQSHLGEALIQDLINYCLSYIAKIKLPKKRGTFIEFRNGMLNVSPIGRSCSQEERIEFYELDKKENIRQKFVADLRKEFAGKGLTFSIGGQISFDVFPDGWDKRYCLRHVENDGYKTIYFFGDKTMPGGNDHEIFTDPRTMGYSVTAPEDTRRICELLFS
Sequence of UniProt Q12974 (Q12974 whole entry, looked up): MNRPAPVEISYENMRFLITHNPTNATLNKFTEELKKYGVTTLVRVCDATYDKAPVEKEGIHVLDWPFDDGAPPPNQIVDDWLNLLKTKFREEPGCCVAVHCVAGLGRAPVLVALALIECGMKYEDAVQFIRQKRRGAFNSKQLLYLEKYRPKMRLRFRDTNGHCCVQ
Sequence of UniProt P53801 (P53801 whole entry, looked up): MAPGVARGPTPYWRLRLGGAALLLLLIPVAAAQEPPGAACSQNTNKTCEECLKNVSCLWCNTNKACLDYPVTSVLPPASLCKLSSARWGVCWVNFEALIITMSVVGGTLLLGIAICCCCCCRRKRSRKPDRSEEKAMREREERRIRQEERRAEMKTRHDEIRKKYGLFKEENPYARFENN

Target | log2 fold change [1] | log2 fold change [2] | log2 fold change [3] | log2 fold change [4] | log2 fold change (Nexturastat A) | log2 fold change (vemurafenib) | log2 fold change [5] | log2 fold change [6] | log2 fold change (givinostat) | log2 fold change (barasertib) | log2 fold change (volasertib) | log2 fold change [7] | log2 fold change (epoxomicin) | log2 fold change [8] | log2 fold change [9] | log2 fold change [10] | log2 fold change (rosiglitazone) | log2 fold change [11] | log2 fold change [12] | log2 fold change [13]
PLK1 (UniProt P53350) | 0.003 | -0.052 | -0.03 | -0.012 | 0.003 | 0.018 | 0.029 | 0.042 | -0.314 (active) | 0.015 | -2.06 (active) | 0.049 | 0.044 | -0.023 | 0.033 | -0.016 | 0.016 | -0.029 | -0.068 | 
QRICH1 (UniProt Q2TAL8) | 0.064 | -0.021 | 0.06 | 0.192 | 0.158 | 0.173 | 0.122 | -0.215 | 0.07 | 0.214 | -0.39 | 0.07 | 0.027 | -0.163 |  | 0.258 | -0.017 | 0 |  | -0.464 (active)
POLR2C (UniProt P19387) | -0.097 | -0.058 | 0.038 | -0.011 | 0.126 | 0.021 | 0.066 | -0.005 | 0.042 | 0.022 | -0.187 | 0.017 | 0.075 | -0.035 |  | 0.006 | 0.042 | -0.04 |  | 0.059
PRKD3 (UniProt O94806) | 0.096 | -0.052 |  | -0.012 |  | 0.294 |  | 0.115 | -0.008 | 0.086 |  |  |  | -0.033 | -0.125 | 0.059 | 0.192 | -0.002 | -0.418 | 
POLB (UniProt P06746) | 0.086 | -0.211 | 0.009 |  | 0.189 |  | 0.178 |  | -0.026 |  | -0.073 | 0.077 | 0.043 | -0.078 | 0.111 |  |  | 0.016 | -0.156 | -0.127
PPIL4 (UniProt Q8WUA2) | 0.006 | -0.02 | -0.06 | -0.007 | 0.145 | 0.001 | 0 | 0.04 | 0.045 | 0 | -0.253 (active) | 0.043 | 0.011 | -0.051 | 0.047 | 0.007 | -0.03 | 0.022 | -0.098 | -0.024
PMM2 (UniProt O15305) | -0.102 | 0.021 | -0.014 | -0.009 | -0.124 | -0.04 | -0.009 | -0.055 | 0.015 | 0.003 | -0.021 | 0.026 | -0.021 | -0.003 | -0.002 | -0.049 | 0.037 | -0.076 | -0.049 | -0.03
PDIK1L (UniProt Q8N165) | -0.079 | 0.031 | -0.265 | 0.068 | -0.077 | 0.026 | 0 | 0.03 | 0.034 | 0.055 | 0.108 | -0.056 | -0.128 | 0.123 |  | -0.028 | -0.135 | 0.02 |  | 0.123
PRPF3 (UniProt O43395) | 0.05 | -0.025 | 0.038 | 0.117 | -0.087 | 0.1 | 0.081 | -0.005 | 0.086 | 0.028 | -0.34 (active) | 0.069 | 0.069 | -0.05 | -0.062 | 0.116 | 0.059 | 0.004 | -0.17 | -0.114
PEX5 isoform 4 (UniProt P50542) | 0.089 | -0.018 |  |  | 0.145 | -0.066 |  |  | 0.127 |  |  |  | 0.2 | 0.096 |  | -0.017 |  | 0.366 |  | 
PDSS2 (UniProt Q86YH6) | -0.215 | 0.017 | 0.093 | -0.083 | -0.126 | -0.03 | 0.244 |  | -0.046 | 0.027 | 0.016 | 0.12 | 0.024 | 0.048 | -0.069 | 0.05 | 0.055 | 0.02 | 0.018 | 0.021
PTPA (UniProt A6PVN8) | 0.062 | -0.128 | -0.15 |  | -0.038 | -0.065 | -0.11 | 0.038 | -0.857 (active) | 0.01 | -0.041 | -0.03 | 0.053 | 0.099 | 0.047 | 0.016 | -0.105 | 0.069 | 0.011 | 0.051
POLR3D (UniProt P05423) | -0.078 | 0.014 | -0.01 | -0.023 | 0.153 | 0.03 | 0.055 | 0.104 | 0.065 | 0.098 | -0.394 (active) | 0.107 | -0.066 | -0.06 | 0.032 | 0.018 | -0.005 | 0.61 | -0.035 | 
PTP4A2 (UniProt Q12974) | 0.026 | -0.045 | 0.012 | 0.076 | -0.069 | -0.002 | -0.129 | 0.02 | -0.022 | -0.006 | 0.083 | 0.077 | 0.153 | 0.027 |  | -0.026 | -0.124 | -0.003 |  | 0.039
PTTG1IP (UniProt P53801) | 0.122 |  | -0.107 | -0.062 | -0.024 | -0.059 | 0.02 | 0.008 | -0.124 | -0.025 | -0.05 | -0.154 | -0.017 | -0.176 | -0.01 | -0.041 | 0.011 | 0.009 | -0.771 (active) | -0.223
PLCL1 (UniProt Q15111) | 0.056 | -0.061 |  | 0.03 | 0.253 | 0.068 |  | 0.159 | 0.21 | 0.205 |  | 0.232 | -0.034 | -0.206 | 0.311 | 0.035 | -0.128 |  | -0.094 | -0.018
PBX2 (UniProt P40425) | 0.049 | 0.001 | 0.089 | 0.165 | 0.072 | 0.099 | 0.136 | 0.026 | 0.138 | 0.03 | -0.251 | 0.025 | 0.123 | -0.03 | -0.009 | 0.023 | 0.052 | -0.056 | 0.024 | 
PDE2A (UniProt O00408) | -0.041 | 0.007 | 0.041 | -0.019 | -0.054 | 0.013 | 0.036 | -0.012 | -0.043 | 0.011 | -0.107 | 0.016 | -0.087 | 0.061 | -0.082 | 0.027 | -0.004 | 0 | -0.091 | -0.031
